From PubChem BioAssay (NCATS)
Inconclusive results are not listed. Unmarked numbers belong to inactive results. The source made the active and inactive calls. The call rests on the fitted dose curve; in most records, active means well fitted inhibition curve with a large enough effect; inconclusive means small, poorly fitted or top-dose-only effect; inactive means flat fitted curve, though single readings scatter.

Target: Glutathione peroxidase 1 (Homo sapiens) (UniProt P07203)
Test: Primary qHTS Assay for Inhibitors of Recombinant Selenoprotein Glutathione Peroxidase 1 (GPX1) (AID 1845191); further: nearly all actives have a fitted effect of over 65% in size
Settings: recombinant GPX1, GR-coupled NADPH fluorescence, 15 min; series mostly up to 48.8 µM; activity, negative = inhibition: at the top concentration
In short: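 10 nM GPX1 + cpd, 30 min RT; start w/ 1 mM GSH, 0.5 mM cumene hydroperoxide, 0.5 mM NADPH, 100 nM GR, 0.01% BSA; buffer 50 mM Tris-HCl pH 7.5, 2 mM EDTA, 150 mM NaCl; Fl 340/450, 0 & 15 min.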
On the % scale 0 is the no-effect control and ±100 the full control effect.

Glutathione peroxidase 1 (Homo sapiens), sequence (P07203 whole entry, looked up): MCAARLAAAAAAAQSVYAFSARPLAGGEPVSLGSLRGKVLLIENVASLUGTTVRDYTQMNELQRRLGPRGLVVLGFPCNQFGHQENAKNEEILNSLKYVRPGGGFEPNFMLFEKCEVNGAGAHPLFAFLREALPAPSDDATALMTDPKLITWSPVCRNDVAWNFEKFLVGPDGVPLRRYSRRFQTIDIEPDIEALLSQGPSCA

SMILES	outcome	activity, negative = inhibition	Potency
Cc1ccc(/C=N/n2c(-c3ccccc3)csc2=S)cc1	inactive		
CC(Oc1c(Cl)cccc1Cl)C1=NCCN1 (stereo unspecified)	inactive		
O=C(CCCCC(=O)Nc1c(I)cc(I)c(C(=O)O)c1I)Nc1c(I)cc(I)c(C(=O)O)c1I		-7.03%	
CNC[C@H](O)[C@@H](O)[C@H](O)[C@H](O)CO		-24.5%	
CC(=O)CC/C=C(\C)CC/C=C(\C)CC/C=C(\C)CCC=C(C)C		4.97%	
CN1CCCN=C1/C=C/c1cccs1			inactive
O=[N+]([O-])c1ccc(O)c2ncccc12	inactive		
CC(=O)N(CC(O)CO)c1c(I)c(C(=O)NCCO)c(I)c(C(=O)NCC(O)CO)c1I (stereo unspecified)	inactive		
O=C(Oc1ccccc1)c1ccccc1O		-26.3%	
Nc1c(I)cc(I)c(C(=O)N(CCC(=O)O)c2ccccc2)c1I		-10%	
CC(=O)Nc1c(I)c(NC(C)=O)c(I)c(C(=O)O)c1I		3.99%	
OCCOCCN1CCN(C(c2ccccc2)c2ccc(Cl)cc2)CC1 (stereo unspecified)		-23%	
CC(=O)Nc1ccc(S(=O)(=O)Nc2cc(C)on2)cc1		-14.1%	
CCOC(=O)NNc1ccc(N(CC)CC(C)O)nn1 (stereo unspecified)	inactive		
C[N+]1(C)CCC(OC(=O)C(O)(c2ccccc2)C2CCCC2)C1 (stereo unspecified)	inactive		
CC(C)C[C@@H]1[C@H](c2ccccc2)OC(=O)N1CCCN1CCCCCC1	inactive		
C[C@@H]1CCC[C@H](C)N1CCCC(O)(c1ccccc1)c1ccccn1 (stereo partly specified)	inactive		
Cc1ncc(CO)c(CO)c1O		0.627%	

SMILES	outcome	activity, negative = inhibition	Potency
CCC(C(=O)OCCN1CCOC(c2ccccc2)C1C)c1ccccc1 (stereo unspecified)	inactive		
CCOC(=O)[C@H](CCc1ccccc1)N[C@@H](C)C(=O)N(CC(=O)O)C1Cc2ccccc2C1	inactive		
CCOC(=O)O[C@]1(C(=O)OCCl)CC[C@H]2[C@@H]3CCC4=CC(=O)C=C[C@]4(C)[C@H]3[C@@H](O)C[C@@]21C			inactive
CCC(=O)O[C@]1(C(=O)COC)[C@@H](C)C[C@H]2[C@@H]3CCC4=CC(=O)C=C[C@]4(C)C3(F)[C@@H](O)C[C@@]21C (stereo partly specified)		-15%	
O=C(O)c1ccccc1S		-7.37%	
CC(=O)N[C@@H](CCC(N)=O)C(=O)O		-8.38%	
CCn1ccc(NS(=O)(=O)c2ccc(N)cc2)nc1=O	inactive		
CCCC(=O)O[C@]1(C(=O)CC)CC[C@H]2[C@@H]3CCC4=CC(=O)CC[C@]4(C)[C@H]3[C@@H](O)C[C@@]21C		-13.4%	
C/C(=C(/OCCOc1ccc(Cl)cc1)c1ccc(Cl)cc1Cl)n1ccnc1		0.683%	
O=C(c1ccccc1)c1ccccc1	inactive		
Cc1ccccc1N1CCN(CCc2nnc3n2CCCC3)CC1		3.61%	
CCC(CN)=C(c1ccccc1)c1ccccc1		-17.7%	
CO[C@@H]1[C@@H](O[C@@H]2O[C@H](C)[C@@H](O[C@H]3C[C@@](C)(O)[C@@H](O)[C@H](C)O3)[C@H](N(C)C)[C@H]2O)[C@@H](CC=O)C[C@@H](C)[C@@H](O[C@@H]2CC[C@H](N(C)C)[C@@H](C)O2)/C=C/C=C/C[C@@H](C)OC(=O)C[C@H]1OC(C)=O		-25%	
CC(C)(C)CC(=O)OCC(=O)[C@@]1(O)CC[C@H]2[C@@H]3CCC4=CC(=O)C=C[C@]4(C)[C@H]3[C@@H](O)C[C@@]21C		-9.49%	
COC(=O)CCCCC(CCSS/C(CCO)=C(\C)N(C=O)Cc1cnc(C)nc1N)SC(C)=O (stereo unspecified)		-5.62%	
CCOC(=O)c1cc(=O)c2c(OCC(COc3cccc4oc(C(=O)OCC)cc(=O)c34)OC(=O)[C@@H](N)CCCCN)cccc2o1		-25.6%	
CCCC(=O)OCOC(=O)C1=C(C)NC(C)=C(C(=O)OC)C1c1cccc(Cl)c1Cl (stereo unspecified)		-13.6%	
Cc1c(C)c2c(c(C)c1OC(=O)CCC(=O)OCCO)CC[C@@](C)(CCC[C@H](C)CCC[C@H](C)CCCC(C)C)O2		-17.5%	
